In PubChem BioAssay (NCI):
The panel holds about 83,000 compounds, 20% with a hit somewhere; the sample as a whole holds those more often.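 Note: values are percent growth. 100 is the growth of untreated cells, values between 100 and 0 indicate rising inhibition; between -100 and 0 indicates cell death.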 Calls of active or inactive are those of the source. Rule for the calls: active = growth percent below 10; inactive = the rest.

Key:
Experiment in all cases: NCI-60 one-dose screen, 48 h (100 = growth as untreated, 0 = no growth, -100 = all killed)
Details in all cases: 10 µM unless noted
SK-MEL-2 melanoma = test system: SK-MEL-2 melanoma
EKVX NSCLC = test system: EKVX NSCLC
SN12C renal = test system: SN12C renal
UO-31 renal = test system: UO-31 renal
TK-10 renal = test system: TK-10 renal
ACHN renal = test system: ACHN renal
CAKI-1 renal = test system: CAKI-1 renal
A498 renal = test system: A498 renal
CCRF-CEM leukemia = test system: CCRF-CEM leukemia
MOLT-4 leukemia = test system: MOLT-4 leukemia

Measured: growth

CCCC1OC(c2ccc(C(C)C)cc2)OCC1CC (stereo unspecified)
inactive: SK-MEL-2 melanoma 98.4% | EKVX NSCLC 101% | SN12C renal 105% | UO-31 renal 101% | TK-10 renal 97.1% | ACHN renal 99.5% | CAKI-1 renal 90.9% | A498 renal 94.4% | CCRF-CEM leukemia 95.9% | MOLT-4 leukemia 93.3%

O=S(=O)(NCCCNc1cc(-c2cn(-c3ccccc3)nc2-c2cccc(O)c2)ccn1)c1ccc(Br)cc1
inactive: EKVX NSCLC 30.5% | SN12C renal 16.5% | TK-10 renal 32.2% | ACHN renal 10.2% | CAKI-1 renal 13% | A498 renal 25.2% | CCRF-CEM leukemia 12.2%
active: SK-MEL-2 melanoma -5.21% | UO-31 renal 3.1% | MOLT-4 leukemia -5.44%

CCN(Cc1ccc(CN(CC)C(=O)C(Br)Br)cc1)C(=O)C(Br)Br
inactive: SK-MEL-2 melanoma 76.9% | EKVX NSCLC 31.3% | SN12C renal 48.9% | UO-31 renal 52.2% | TK-10 renal 48.1% | ACHN renal 12.1% | CAKI-1 renal 28.3% | A498 renal 38.3% | CCRF-CEM leukemia 24.9% | MOLT-4 leukemia 34.2%

CC1CCc2c(sc(NC(=O)CSc3nnc4ccccn34)c2C(N)=O)C1 (stereo unspecified)
inactive: SK-MEL-2 melanoma 48.4% | EKVX NSCLC 150% | SN12C renal 102% | UO-31 renal 110% | TK-10 renal 179% | ACHN renal 96.7% | CAKI-1 renal 95.7% | A498 renal 133% | CCRF-CEM leukemia 101% | MOLT-4 leukemia 108%

Cc1cc(NC(=O)COC(=O)c2sc3cc(F)ccc3c2Cl)no1
inactive: SK-MEL-2 melanoma 44.8% | EKVX NSCLC 105% | SN12C renal 107% | UO-31 renal 39.2% | TK-10 renal 125% | ACHN renal 106% | CAKI-1 renal 110% | A498 renal 103% | CCRF-CEM leukemia 66.9% | MOLT-4 leukemia 108%

O=[N+]([O-])c1ccc(S(=O)(=O)N2CCN(c3ccnc4cc(Cl)ccc34)CC2)c([N+](=O)[O-])c1
inactive: SK-MEL-2 melanoma 101% | EKVX NSCLC 87.9% | SN12C renal 88.2% | UO-31 renal 55.4% | TK-10 renal 95.4% | ACHN renal 84.3% | CAKI-1 renal 81.1% | A498 renal 90% | CCRF-CEM leukemia 14.8% | MOLT-4 leukemia 44.5%

O=C(CCCn1c2c(sc3ccccc32)c(=O)n2nnc(-c3ccccc3)c12)NCCc1cnc[nH]1
active: SK-MEL-2 melanoma -90.3% | SN12C renal 1.75% | UO-31 renal -90.3% | TK-10 renal -89.4% | ACHN renal -19.4% | CAKI-1 renal -84%
inactive: A498 renal 27.2% | CCRF-CEM leukemia 38.4% | MOLT-4 leukemia 79.4%

NCCSC(c1ccccc1)(c1ccccc1)c1ccccc1
inactive: SK-MEL-2 melanoma 25.6% | SN12C renal 23.7% | UO-31 renal 42.7% | TK-10 renal 54.6% | ACHN renal 46.2% | CAKI-1 renal 15.9% | A498 renal 24.1%
active: CCRF-CEM leukemia 2.43% | MOLT-4 leukemia 3.39%

CN(C)C/C=C/C(=O)Nc1cc2c(Nc3cccc(Cl)c3F)ncnc2cc1OCCOC(F)F
inactive: SK-MEL-2 melanoma 70.1% | EKVX NSCLC 19.2% | UO-31 renal 16.1% | TK-10 renal 22.4% | CAKI-1 renal 10.1% | CCRF-CEM leukemia 63.1% | MOLT-4 leukemia 38.6%
active: ACHN renal 4.97% | A498 renal -14.5%

COc1ccc(C2=NN(c3ccc(S(N)(=O)=O)cc3)C(c3cn(-c4ccccc4)nc3-c3ccc(Cl)cc3)C2)cc1 (stereo unspecified)
inactive: SK-MEL-2 melanoma 94.7% | SN12C renal 96.7% | UO-31 renal 60.5% | TK-10 renal 90.6% | ACHN renal 95.4% | CAKI-1 renal 90.9% | A498 renal 76.4% | CCRF-CEM leukemia 73.3% | MOLT-4 leukemia 69.2%

CCc1cccc(C)c1NC(=O)c1sc2nc3c(cc2c1N)C(=O)CCC3
active: A498 renal -9.18% | CCRF-CEM leukemia 9.81%
inactive: SK-MEL-2 melanoma 27.5% | SN12C renal 51.5% | UO-31 renal 50.1% | TK-10 renal 51.5% | ACHN renal 51.9% | CAKI-1 renal 45.8% | MOLT-4 leukemia 18%

CCCCCCCCCCC/C=C\C[C@H](O)C/C=C1/C(=O)C=C[C@@H]1C/C=C\CCCC(=O)OC
active: SK-MEL-2 melanoma -24.4% | EKVX NSCLC 1.38% | UO-31 renal -63% | TK-10 renal 0.114% | ACHN renal -20.1% | MOLT-4 leukemia -0.235%
inactive: CAKI-1 renal 13.8% | A498 renal 99.7% | CCRF-CEM leukemia 12.2%

Oc1ccc(Cl)cc1-c1cc(-c2ccc(Cl)cc2)n[nH]1
inactive: SK-MEL-2 melanoma 90.7% | SN12C renal 61.5% | UO-31 renal 29% | TK-10 renal 102% | ACHN renal 52.8% | CAKI-1 renal 47.7% | A498 renal 84.3% | CCRF-CEM leukemia 36.7% | MOLT-4 leukemia 39.5%

COc1ccccc1OCC(=O)Nc1sc2c(c1C(N)=O)CCC2
inactive: SK-MEL-2 melanoma 37.5% | SN12C renal 64.2% | UO-31 renal 26.5% | TK-10 renal 104% | ACHN renal 32.2% | CAKI-1 renal 63.7% | A498 renal 67.1% | CCRF-CEM leukemia 24.3% | MOLT-4 leukemia 26%

CN(C)c1ncc(-c2ccc(C(F)(F)F)cc2)c(NC2CCCCCC2)n1
inactive: SK-MEL-2 melanoma 56.6% | SN12C renal 45.9% | UO-31 renal 31% | TK-10 renal 65.2% | ACHN renal 16.5% | CAKI-1 renal 85.5% | A498 renal 81.2% | CCRF-CEM leukemia 45.5% | MOLT-4 leukemia 76.5%

O=C(CN1CCN(c2cc3c(cc2F)c(=O)c(C(=O)O)cn3C2CC2)CC1)Nc1ccc(C(=O)/C=C/c2ccccc2)cc1
inactive: SK-MEL-2 melanoma 53.7% | SN12C renal 11.3% | UO-31 renal 45% | TK-10 renal 39.9% | ACHN renal 40.1% | CAKI-1 renal 73.1% | A498 renal 57.7% | CCRF-CEM leukemia 15.2% | MOLT-4 leukemia 19%

O=C(CN1CCN(c2cc3c(cc2F)c(=O)c(C(=O)O)cn3C2CC2)CC1)Nc1ccc(C(=O)/C=C/c2ccc(Cl)cc2)cc1
inactive: SK-MEL-2 melanoma 113% | SN12C renal 94.2% | UO-31 renal 94.6% | TK-10 renal 111% | ACHN renal 107% | CAKI-1 renal 102% | A498 renal 102% | CCRF-CEM leukemia 99.5% | MOLT-4 leukemia 110%

c1ccc2nc(-c3ccc4ccccc4n3)ccc2c1
inactive: SK-MEL-2 melanoma 88% | SN12C renal 95.9% | UO-31 renal 78.4% | TK-10 renal 116% | ACHN renal 96.4% | CAKI-1 renal 83.2% | A498 renal 97.3% | CCRF-CEM leukemia 90% | MOLT-4 leukemia 88.3%

O=C(O)C(=Cc1c2ccccc2cc2ccccc12)C(=O)O
inactive: SK-MEL-2 melanoma 104% | SN12C renal 101% | UO-31 renal 82% | TK-10 renal 93.3% | ACHN renal 97.6% | CAKI-1 renal 99.9% | A498 renal 83.3% | CCRF-CEM leukemia 101% | MOLT-4 leukemia 92.4%

N#CC1=C(N)n2nc(-c3ccncc3)nc2NC1c1cccc2ccccc12 (stereo unspecified)
inactive: SK-MEL-2 melanoma 96.3% | SN12C renal 96.6% | UO-31 renal 58.1% | TK-10 renal 103% | ACHN renal 95.2% | CAKI-1 renal 69% | A498 renal 89.8% | CCRF-CEM leukemia 87.7% | MOLT-4 leukemia 86.4%

CCSc1nnc(NC(=O)Cc2ccc(Cl)cc2)s1
inactive: SK-MEL-2 melanoma 73.4% | EKVX NSCLC 103% | UO-31 renal 40% | TK-10 renal 113% | ACHN renal 103% | CAKI-1 renal 102% | A498 renal 100% | CCRF-CEM leukemia 87.9% | MOLT-4 leukemia 103%

FC(F)(F)c1cccc(-n2nnc3cnc(Nc4ccc(N5CCCCC5)cc4)nc32)c1
inactive: SK-MEL-2 melanoma 96.8% | SN12C renal 91% | UO-31 renal 100% | TK-10 renal 97.2% | ACHN renal 56% | CAKI-1 renal 72.9% | A498 renal 89.4% | CCRF-CEM leukemia 34.1% | MOLT-4 leukemia 63%

O=C(c1ccncc1)N1N=C(c2ccc(Cl)cc2)CC1c1c[nH]c2ccccc12 (stereo unspecified)
inactive: SK-MEL-2 melanoma 83% | SN12C renal 92.9% | UO-31 renal 45.2% | TK-10 renal 107% | ACHN renal 94.8% | CAKI-1 renal 90.2% | A498 renal 80.5% | CCRF-CEM leukemia 56.7% | MOLT-4 leukemia 75.1%

CCNC(=O)CCCCC(=O)c1c(C)[nH]c(/C=C2\N=C(c3ccc[nH]3)C=C2OC)c1C
active: UO-31 renal -100% | TK-10 renal -61.6% | ACHN renal -3.69% | CAKI-1 renal -29.9%
inactive: SK-MEL-2 melanoma 40.8% | SN12C renal 23.3% | A498 renal 95.8% | CCRF-CEM leukemia 42.2% | MOLT-4 leukemia 79.8%

COC(=O)[C@H]1[C@H](OC)[C@@H](OC(=O)/C=C/c2ccncc2)CC2CN3CCc4c([nH]c5cc(OC)ccc45)[C@@H]3C[C@@H]21 (stereo partly specified)
inactive: SK-MEL-2 melanoma 103% | SN12C renal 70.2% | UO-31 renal 56.9% | TK-10 renal 91.6% | ACHN renal 63% | CAKI-1 renal 53.3% | A498 renal 31.5% | CCRF-CEM leukemia 57.5% | MOLT-4 leukemia 78.2%

COc1cc(C(=O)CCCl)ccc1O
inactive: SK-MEL-2 melanoma 114% | SN12C renal 95.6% | UO-31 renal 90.9% | TK-10 renal 109% | ACHN renal 96.9% | CAKI-1 renal 90.2% | A498 renal 106% | CCRF-CEM leukemia 106% | MOLT-4 leukemia 99.5%

CC1=CNNc2c3ncnc-3ncn21
inactive: SK-MEL-2 melanoma 111% | SN12C renal 105% | UO-31 renal 90.6% | TK-10 renal 105% | ACHN renal 99.8% | CAKI-1 renal 102% | A498 renal 95.7% | CCRF-CEM leukemia 96.1% | MOLT-4 leukemia 91.9%

COc1ccc(/C=C2\Oc3cc(OCCN4CCCC4)ccc3C2=O)c(OC)c1
inactive: SK-MEL-2 melanoma 101% | EKVX NSCLC 98.1% | UO-31 renal 81.2% | TK-10 renal 115% | ACHN renal 95.7% | CAKI-1 renal 92.4% | A498 renal 88.5% | MOLT-4 leukemia 86.7%

C=C1C(=O)O[C@H]2[C@H]1CC/C(COC(=O)NCCc1ccc(Br)cc1)=C\CC[C@@]1(C)O[C@@H]21
inactive: SK-MEL-2 melanoma 57.8% | EKVX NSCLC 57.3% | TK-10 renal 25.9% | CAKI-1 renal 22.6% | A498 renal 79.1%
active: UO-31 renal -20.5% | ACHN renal -60.1% | CCRF-CEM leukemia 4% | MOLT-4 leukemia -19.1%
